Here are results for 39 compounds from PubChem BioAssay (NCATS).

Inconclusive results are not listed. Values without a mark were called inactive. The source made the active and inactive calls. Calls follow the shape of the full dose curve; tested in HEK293 reporter line.
% is scaled to controls: 0 for no effect and ±100 for the full control effect.
Also: nearly all actives have a fitted effect of over 80% in size.

The first experiment is described as follows: qHTS for Inhibitors of the Functional Ribonucleoprotein Complex (vRNP) of Lassa (LASV) Arenavirus: Viability assay - alamar blue signal for LASV Primary Screen (AID 1347083). Conditions: cell viability, alamar blue fluorescence (LASV minigenome counter-screen); series mostly up to 57.5 µM; activity change, negative = reduced viability: at the top concentration. (In general: qHTS replaces the single test concentration by a dilution series.)
With `C[C@H]1[C@H]2CC[C@H]3[C@@H]4CC=C5C[C@@H](N(C)C)CC[C@]5(C)[C@H]4CC[C@]23CN1C`, the “activity change, negative = reduced viability” value was -8%. With `C[C@]12CCC(=O)C=C1CC[C@@H]1[C@@H]2CC[C@@]2(C)[C@H]1CC[C@]2(O)C(=O)CO`, the Potency entry was “inactive”.

Turning to `CCOC(=O)OCC/C(SC(=O)OCC)=C(\C)N(C=O)Cc1cnc(C)nc1N`, the “activity change, negative = reduced viability” value was -12.2%. With `C(=C\c1ccccc1)/CN1CCN(C(c2ccccc2)c2ccccc2)CC1`, the Potency result was “inactive”.

Another experiment can be described thus: qHTS for Inhibitors of the Functional Ribonucleoprotein Complex (vRNP) of Lymphocytic Choriomeningitis Arenaviruses (LCMV): Viability assay - alamar blue signal for LCMV Primary Screen (AID 1347085). Conditions: alamar blue viability counter-screen, LCMV vRNP screen cells; series mostly up to 57.5 µM; activity change, negative = lower viability: at the top concentration.
As to `Nc1c(CC(=O)O)cccc1C(=O)c1ccc(Br)cc1`, the “activity change, negative = lower viability” value was 8.41%. For `O=C(O)c1cn(C2CC2)c2cc(Cl)c(F)cc2c1=O`, the “activity change, negative = lower viability” value is 15.7%.

Regarding `CN(C)CCC(c1ccccc1)c1ccccn1` (stereo not drawn), the Potency result was “inactive”. On to `CCN(CCCc1ccccc1)CCCc1ccccc1`, for which the “activity change, negative = lower viability” value is -5.73%. On the same count and under the same terms, under `C[C@@H]1C[C@H]2[C@@H]3CCC4=CC(=O)C=C[C@]4(C)[C@@]3(F)[C@@H](O)C[C@]2(C)[C@H]1C(=O)CO` stands 0.708%. For the compound `CC1=C(C)C(=O)C(C(CCCCCC(=O)O)c2ccccc2)=C(C)C1=O` (stereo not drawn), the Potency result is “inactive”. In the case of `CCN(CC)C(=O)N1CCN(C)CC1`, the “activity change, negative = lower viability” value was 2.94%.

On to `C#C[C@]1(O)CC[C@H]2[C@@H]3CCC4=CC(=O)CC[C@@H]4[C@H]3CC[C@@]21C`, for which the “activity change, negative = lower viability” value is 2.7%. Regarding `C/C(=C(/OCCOc1ccc(Cl)cc1)c1ccc(Cl)cc1Cl)n1ccnc1`, the “activity change, negative = lower viability” value was 10.6%. Regarding `C[C@]12C=CC(=O)C=C1CC[C@H]1[C@@H]3C[C@@H](O)[C@](O)(C(=O)CO)[C@@]3(C)C[C@H](O)[C@@]12F`, the Potency entry is “inactive”. Regarding `C[C@@]12CCC[C@H]1[C@@H]1CC[C@H]3C[C@@H](O)CC[C@]3(C)[C@H]1CC2`, the “activity change, negative = lower viability” value was 20.7%. Same read-out and setting: then `Cc1c(F)cc2c(=O)c(C(=O)O)cn3c2c1CCC3C` (stereo not drawn), with 21.7%. The same measure, in the same setting: under `O=c1[nH]c2ccccc2c(=O)n1CCCl` stands -3.95%; under `OC[C@H]1O[C@@H](OCCc2ccc(O)cc2)[C@H](O)[C@@H](O)[C@H]1O`, 4.87%; under `COC(=O)c1cc(S(N)(=O)=O)ccc1OC`, -6.77%. Still for that read-out and setting: then `O=C(NCCCN1CCOCC1)c1ccc(Cl)cc1`, with 5.48%; and `CC(C)N=C(N)/N=C(\N)Nc1ccc(Cl)cc1`, with 8.12%; and `CC(=O)OCC(=O)[C@@]12N=C(C)O[C@@H]1C[C@H]1[C@@H]3CCC4=CC(=O)C=C[C@]4(C)[C@H]3[C@@H](O)C[C@@]12C`, with -2.77%. Take `CCCCN(CCN(CCCC)C(=O)N1CCOCC1)C(=O)N1CCOCC1`: the “activity change, negative = lower viability” value is -11.1%.

With `CC(=O)[C@@]1(O)CC[C@H]2[C@@H]3CCC4=CC(=O)CC[C@]4(C)[C@H]3CC[C@@]21C`, the Potency result was “inactive”.

As for `O=C(c1cc(O)c(O)c(O)c1)c1ccc(O)c(O)c1O`, the “activity change, negative = lower viability” value was -4.2%. As for `C[C@H]1COc2c(C3(N)CC3)c(F)cc3c(=O)c(C(=O)O)cn1c23`, the “activity change, negative = lower viability” value is 17.7%. The same measure, in the same setting: under `CC(Cc1cccc(C(F)(F)F)c1)NCCOC(=O)c1ccccc1` (stereo not drawn) stands 2.24%; under `CCCCC(=O)O[C@]1(C(=O)CO)[C@@H](C)C[C@H]2[C@@H]3CCC4=CC(=O)C=C[C@]4(C)[C@@]3(F)[C@@H](O)C[C@@]21C`, 0.736%. On to `CN(C)[C@@H]1C(=O)C(C(=O)NCN2CCCC2)=C(O)[C@@]2(O)C(=O)C3=C(O)c4c(O)cccc4[C@@](C)(O)C3C[C@@H]12` (stereo partly drawn), for which the “activity change, negative = lower viability” value is 4.05%. On the same count and under the same terms, under `O=c1[nH]sc2cc(Cl)ccc12` stands -150%. Consider `Cc1cc(C(C)(C)C)cc(C)c1CC1=NCCN1`, for which the Potency entry was “inactive”. For `N[C@H](C(=O)O)[C@@H](O)c1ccc(O)c(O)c1`, the “activity change, negative = lower viability” value was 1.99%. On to `N[C@@H](CSSC[C@H](N)C(=O)O)C(=O)O`, for which the activity change, negative = lower viability was 6.72% [at 0.757 µM]. Same read-out and setting: then `CC(C)(C)CC(C)(C)c1ccc(O)c(Cc2ccc(Cl)cc2Cl)c1`, with 6.57%; and `CC(C)CCCC(C)N` (stereo not drawn), with 2.87%. On the same count and under the same terms, then `Cc1ccc(CCn2c3c(c4cc(Cl)ccc42)CN(C)CC3)cn1`, with -24.8%; and `CC(C)NC(=O)c1ccc(C=O)cc1`, with 0.696%.

Take `CNC1CCCN(c2c(F)cc3c(=O)c(C(=O)O)cn(C4CC4)c3c2OC)C1` (stereo not drawn): the Potency result is “inactive”. On to `CC(=O)OCC(=O)[C@@]1(O)CCC2C3CCC4=CC(=O)CC[C@]4(C)C3[C@@H](O)C[C@@]21C` (stereo partly drawn), for which the Potency result was “inactive”.

In the case of `C[C@H]1[C@H]2CC[C@H]3[C@@H]4CC=C5C[C@@H](N(C)C)CC[C@]5(C)[C@H]4CC[C@]23CN1C`, the “activity change, negative = lower viability” value was -9.24%. For `C[C@]12CCC(=O)C=C1CC[C@@H]1[C@@H]2CC[C@@]2(C)[C@H]1CC[C@]2(O)C(=O)CO`, the “activity change, negative = lower viability” value is 2.27%. On the same count and under the same terms, then `CCOC(=O)OCC/C(SC(=O)OCC)=C(\C)N(C=O)Cc1cnc(C)nc1N`, with -19.9%.

For the compound `C(=C\c1ccccc1)/CN1CCN(C(c2ccccc2)c2ccccc2)CC1`, the Potency result is “inactive”.
